“And” between values parts separate entries of the source, which are not always exact repeats. Equal entries are not always repeated. In all, about 360,000 compounds went through this assay and about 2,400 (0.67%) were called active. Rule as the data show it: active = enhancement above about 30%; inactive = the rest. This excerpt belongs to a sample that is enriched for actives. More than one record can exist for a structure, and the calls need not agree.
Target: Thyrotropin-releasing hormone receptor (Homo sapiens) (UniProt P34981)
Experiment: qHTS for Small Molecule Agonists and Allosteric Enhancers of Human TRH Receptor: Primary Screen for Enhancers; also: 0% is about no effect
Settings: TRHR cells, fluo-8 calcium fluorescence, EC20 TRH enhancement; at 2 µM; stronger effect = higher value
Method in brief: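 TRHR-expressing cells loaded with fluo-8 calcium dye were read kinetically (ex 480/em 530) during compound addition, then stimulated with an EC20 of TRH (10 nM final). Enhancement of the Gq-mediated intracellular calcium response was scored.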

Thyrotropin-releasing hormone receptor (Homo sapiens), sequence (P34981 whole entry, looked up): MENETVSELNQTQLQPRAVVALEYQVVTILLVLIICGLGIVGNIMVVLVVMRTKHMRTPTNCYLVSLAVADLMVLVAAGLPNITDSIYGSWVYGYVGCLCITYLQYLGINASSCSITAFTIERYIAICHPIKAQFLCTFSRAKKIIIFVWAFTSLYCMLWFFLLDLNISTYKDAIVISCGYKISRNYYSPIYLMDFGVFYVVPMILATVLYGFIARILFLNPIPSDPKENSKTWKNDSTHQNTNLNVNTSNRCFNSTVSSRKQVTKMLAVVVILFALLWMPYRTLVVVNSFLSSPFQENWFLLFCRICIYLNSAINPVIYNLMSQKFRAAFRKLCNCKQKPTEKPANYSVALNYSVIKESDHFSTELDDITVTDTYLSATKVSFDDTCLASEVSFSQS

Row | SMILES | enhancement
1 | O=C(NC1CCCCCCC1)c1cccs1 | -1.69% (inactive)
2 | Cc1nc2sc(C)c(C)n2c(=O)c1S(=O)(=O)NCCc1ccc(Cl)cc1 | 2.98% (inactive)
3 | COc1ccc(CNC(=O)C2=Cc3cccc(OC)c3OC2)cc1OC | -3.7% (inactive)
4 | Cn1cccc1C1(C(F)(F)F)NCCNC1=O (stereo not given) | 50.7% (active)
5 | Cc1cccnc1CCNC(=O)C1CCC(=O)N(Cc2cccc(F)c2)C1 (stereo not given) | -0.481% (inactive)
6 | COc1ccccc1-c1nnc(C2CCN(C(=O)c3ccc(Cl)cc3)CC2)o1 | 49.9% (active)
7 | Cc1ccc(N2CCN(S(=O)(=O)c3ccc(F)cc3)CC2)c(C)c1 | 32% (active)
8 | O=C(Nc1ccccc1N1CCOCC1)c1ccncc1 | 6.76% (inactive)
9 | CCc1ccc(S(=O)(=O)N/N=C\c2ccc([N+](=O)[O-])o2)cc1 | 49.5% (active)
10 | CCOc1ccc(CNC(=O)c2ccc3nc(CC)c(CC)nc3c2)cc1OC | 1.32% (inactive)
11 | COc1ccc(N=Nc2c(-c3ccc(OC)cc3)[nH]oc2=O)cc1 | 5.67% (inactive)
12 | Cc1cccc(-c2nc(SCC(=O)Nc3cc(C)on3)c3c(=O)n(C)c(=O)n(C)c3n2)c1 | 2.9% (inactive)
13 | CN(CC(=O)Nc1ccccc1C(F)(F)F)C(=O)Cc1ccccc1F | 1.5% (inactive)
14 | COc1ccc(CCNC(=O)c2cnc3sc(N4CCCCCC4)nn3c2=O)cc1OC | 7.34% (inactive)
15 | CCOC(=O)c1ccccc1NC(=O)CCc1c(C)nc2c(c1C)c(=O)n(C)c(=O)n2C | -7.61% (inactive)
16 | COc1cccc(C2/C(=C(/O)c3ccncc3)C(=O)C(=O)N2CCCN(C)C)c1 (stereo not given) | 5.69% (inactive)
17 | CCOc1ccc(C(=O)c2cn(Cc3ccccc3OC)c3ccc(F)cc3c2=O)cc1 | -0.366% (inactive)
18 | CCOC(=O)c1ccc(N2C(=O)c3[nH]nc(-c4ccccc4)c3C2c2ccc(C(C)C)cc2)cc1 (stereo not given) | 7.37% (inactive)
19 | O=C(CNC(=O)Cc1ccccc1)NCC(=O)OCC(=O)c1ccccc1Cl | -4.65% (inactive)
20 | Cc1ccc(CN(C(=O)COc2ccc(Cl)cc2C)C2CCS(=O)(=O)C2)o1 (stereo not given) | 1.47% (inactive)
21 | COc1cccc(C(=O)NCCSc2ccc(Br)cc2)c1 | 31.9% (active)
22 | COc1ccc(NC(=O)CC2SC(N3CCCCC3)=NC2=O)cc1OC (stereo not given) | 1.49% (inactive)
23 | CCOc1ccc(N/C=C/C(=O)c2cc(OC)c(OC)c(OC)c2)cc1 | 36% (active)

Row | SMILES | enhancement
24 | CCCC(=O)Nc1ccc(NC(=O)c2sc3ccccc3c2Cl)cc1 | -1.06% (inactive)
25 | CC(C)Cn1c(N)c(C(=O)COC(=O)CN2C(=O)C3CC=CCC3C2=O)c(=O)n(C)c1=O (stereo not given) | 0.142% (inactive)
26 | CCCn1c2ccccc2c2cnn(CC(=O)N(C)c3ccccc3CC)c(=O)c21 | 33.2% (active)
27 | Cc1c(Cl)cccc1NC(=O)c1noc2c1CCCC2 | 7.16% (inactive)
28 | CCOc1ccc(Nc2ncnc3scc(-c4ccc(OC)cc4)c23)cc1 | -0.508% (inactive)
29 | Cc1ccc(C)c(NC(=O)CSC2=Nc3ccccc3N=C(c3ccc(F)cc3)C2)c1 | -0.667% (inactive)
30 | CCCCn1c(=N)c(S(=O)(=O)c2ccccc2)cc2c(=O)n3cccc(C)c3nc21 | 1.28% (inactive)
31 | Cc1cc(C)cc(Nc2ncnc3onc(-c4ccc(F)cc4)c23)c1 | 5.09% (inactive)
32 | CN(C)c1ccnc(Oc2ccc(F)cc2)c1C#N | 4.36% (inactive)
33 | CCN(CC)c1cc(NC2CCCCC2)c2c3c(onc13)-c1ccccc1C2=O | 3.4% (inactive)
34 | Cc1nn(-c2nc(-c3ccccc3)cc(C(F)(F)F)n2)c(C)c1Cl | -7.42% (inactive)
35 | O=C(C1CCN(C2CCN(Cc3ccc4cc(F)ccc4n3)CC2)CC1)N1CCCC1 | -6.35% (inactive)
36 | Clc1ccc2nc(-c3ccccc3)nc(C(Cl)Cl)c2c1 | 2.39% (inactive)
37 | O=C(CSc1nnc(-c2ccccc2F)o1)Nc1cccc(C(F)(F)F)c1 | 8.13% (inactive)
38 | CCC(=O)Nc1ccccc1C(=O)N1CCN(Cc2ccccc2)CC1 | 8.38% (inactive)
39 | Cc1n[nH]c(C)c1S(=O)(=O)N1CCCC(C(=O)NCC2COc3ccccc3O2)C1 (stereo not given) | -5.61% (inactive)
40 | CCOC(=O)N1CCC(NC(=O)c2cnn(-c3cccc(C)c3)c2C2CCN(C(=O)OC(C)(C)C)CC2)CC1 | 5.75% (inactive)
41 | COc1cc2c(cc1OC)C(COc1ccc(F)cc1)N(C(=O)c1ccccc1F)CC2 (stereo not given) | -0.875% (inactive)
42 | CCc1nc2c(cnn2-c2ccc(C)cc2)c(=O)n1-c1ccc(C)cc1 | -4.12% (inactive)
43 | COc1ccc(C2(O)C(=O)Nc3ccccc32)cc1 (stereo not given) | -4.9% (inactive)
44 | Cc1nnc(N2CCCC(C(=O)NCCN(C)C)C2)c2nn(-c3ccccc3)c(C)c12 (stereo not given) | 1.94% (inactive)
45 | COc1ccccc1C(=O)N(Cc1ccc(C)o1)C1CCS(=O)(=O)C1 (stereo not given) | 0.844% (inactive)
46 | Cc1cc(NS(=O)(=O)c2ccc(NC(=O)c3ccccc3C)cc2)nc(C)n1 | 10.7% (inactive)

Row | SMILES | enhancement
47 | CC(C)(C)OC(=O)N1CCC(c2c(C(=O)N3CCN(c4cccc(Cl)c4)CC3)cnn2-c2cccc(Cl)c2)CC1 | -12.3% (inactive)
48 | Cn1c(=O)c2c(SCC(=O)NCC3CCCO3)nc(-c3ccccc3F)nc2n(C)c1=O (stereo not given) | -1.86% (inactive)
49 | CC(C)(C)c1ccc(C(=O)N2CCC(c3nc(-c4ccc(S(=O)(=O)N5CCCC5)cc4)no3)CC2)cc1 | -2.71% (inactive)
50 | O=C(Cn1c[n+](CC(=O)c2ccc([N+](=O)[O-])cc2)cn1)c1ccc([N+](=O)[O-])cc1 | -6.86% (inactive) and 34.2% (active)
51 | Cc1cccc(Cn2c(CN3CCC(C(=O)NCc4ccccc4Cl)CC3)cc3ccccc32)c1 | -3.11% (inactive)
52 | CC(C)c1nnc(NC(=O)CCC(=O)N2CCN(c3cccc(Cl)c3)CC2)s1 | 44.3% (active)
53 | Cc1c(CNC(C)c2ccccc2)c(C(=O)O)c(C)n1Cc1c(F)cccc1Cl (stereo not given) | 0.16% (inactive)
54 | CCOc1cc(C2C(C(=O)Nc3ccc(OC)cc3)=C(C)Nc3nc(SC)nn32)ccc1O (stereo not given) | -5.28% (inactive)
55 | O=c1[nH]c2cccnc2n(CCNc2ncc(C(F)(F)F)cc2Cl)c1=O | 48.4% (active)
56 | O=c1[nH]n2c(=O)c3c([nH]c2c1N=Nc1ccccc1)CCC3 | 31.1% (active)
57 | CCOc1ccc(NC(=O)c2cc3c(=O)n(Cc4cccs4)ccc3nc2C)cc1 | 2.83% (inactive)
58 | O=c1c2ccccc2n(Cc2cccc(Cl)c2)c(=O)n1Cc1ccccc1 | 1.58% (inactive)
59 | CC(C)(C)c1ccc(OCC(=O)N2CCC(c3nc4ccccc4s3)CC2)cc1 | -1.99% (inactive)
60 | O=C(CSc1cn(CC(=O)N2CCOCC2)c2ccccc12)Nc1ccccc1 | -5.59% (inactive)
61 | CC(=O)N1CCCc2cc(S(=O)(=O)N3CCC(C(=O)NCc4ccc(C)cc4)CC3)ccc21 | 4% (inactive)
62 | CC(=O)Nc1ccc(S(=O)(=O)N2CCN(S(=O)(=O)c3cccs3)CC2)cc1 | -0.8% (inactive)
63 | COc1cc(C2C3=C(CCCC3=O)OC3=C2C(=O)CCC3)ccc1OCC(=O)Nc1ccccc1 | 78.2% (active)
64 | CSc1nc(=O)c2c(n1C)NC(=O)CC2c1ccccc1OC(C)C (stereo not given) | 1.92% (inactive)
65 | Cc1c(CNC2CCCCC2)c(C(=O)O)c(C)n1Cc1cccc(Cl)c1 | -4.62% (inactive)
66 | COc1ccc(Cl)cc1NC(=O)CN(C)CC(=O)Nc1ccc2c(c1)OCO2 | -3.24% (inactive)
67 | Cc1cccc(CC(=O)Nc2cccc(-c3cn4cccnc4n3)c2)c1 | -2.19% (inactive)
68 | Cc1ccc(C)c(NC(=O)C2CCCN(S(=O)(=O)c3cn(C)cn3)C2)c1 (stereo not given) | 12.8% (inactive)
69 | CCOc1ccccc1NC(=O)COc1ccc(S(=O)(=O)N2CCCC2)cc1 | 19.7% (inactive)

Row | SMILES | enhancement
70 | CCOc1ccc(-n2c(SCC(=O)NCc3ccccc3)nc3n[nH]c(C)c3c2=N)cc1 | -5.76% (inactive)
71 | CSc1nnnn1-c1c(C)cc(C)cc1C | 41.9% (active)
72 | Cc1cc(C)c2oc(C(=O)Nc3ccc(S(=O)(=O)N4CCCCCC4)cc3)cc(=O)c2c1 | 48.6% (active)
73 | Cc1cc(C)cc(NC(=O)Cn2nc(N3CCN(c4ccccc4)CC3)ccc2=O)c1 | -3.13% (inactive)
74 | CCc1cc2c(cc3c(=O)n(CC(=O)N4CCN(c5cc(Cl)ccc5C)CC4)nc(CC)n32)s1 | -2.18% (inactive)
75 | Cc1cc2nc(-c3ccc(NC(=O)c4cc5ccccc5o4)cc3)oc2cc1C | -7.25% (inactive)
76 | Cc1csc(CN(C)C(=O)CC2C(=O)NCCN2CC(C)(C)C)n1 (stereo not given) | 44.2% (active)
77 | Cc1ccc2nc(CN3CCN(S(=O)(=O)c4ccc(C)c(C)c4)CC3)oc2c1 | 0.582% (inactive)
78 | CCCNc1ncnc2c1c(-c1ccccc1)cn2-c1ccc(OCC)cc1 | -5.52% (inactive)
79 | O=C(CNC(=O)c1ccco1)OCC(=O)c1ccccc1 | 14.7% (inactive)
80 | CCOC(=O)c1ccc(-n2c(CCC(=O)O)ccc2-c2ccccc2)cc1 | -12.3% (inactive) and 10.9% (inactive)
81 | COc1ccc(OC)c(-c2noc(N3CCN(c4cc(Cl)ccc4C)CC3)n2)c1 | -2.59% (inactive)
82 | O=C(COc1ccc(S(=O)(=O)N2CCCCC2)cc1)NCc1ccccn1 | 36.9% (active)
83 | COc1ccc(NC(=O)CSc2nc(C)cs2)cc1 | 33.7% (active)
84 | COc1ccc2nc(SCC(=O)Nc3c(C)cc(C)cc3C)[nH]c2c1 | 0.227% (inactive)
85 | O=C(CSc1ccc(-c2cccs2)nn1)Nc1ccccc1F | 35.3% (active)
86 | COc1ccccc1N1CCN(c2ccc(=O)n(CC(=O)NCc3ccc(OC(C)C)cc3)n2)CC1 | 2.06% (inactive)
87 | CC(C)(C)n1c(=O)[nH]c2c(c1=O)CCC2 | -6.6% (inactive)
88 | COC(=O)c1sc2ncccc2c1-n1c(C)ccc1C | 4.46% (inactive)
89 | CCOC(=O)C1=C(O)/C(=C/c2ccc(OCC(=O)Nc3ccc(C)cc3)cc2)N=C1C | -0.756% (inactive)
90 | Cc1cc(-c2ccccc2)n2nc(C)c(-c3ccccc3)c2n1 | -0.179% (inactive)
